# Compounds with a hit are over-represented: about 2.5% of the library has one in this group of screens.
# MEKK2 WT-MEK5: raises or lowers MEK5 binding to wildtype human MEKK2 PB1 domain; 290,000 compounds, 1.1% hits; binding response (% of control), % at 10 µM; bead flow cytometry, Alexa488-MEK5 binding to MEKK2 WT; actives lie on both sides; Q9Y2U5; in the data active = binding response below about 67% or above about 130%
# GRK2 inh: human GRK2 inhibition via aptamer displacement; P25098; inhibition of aptamer binding, % at 10 µM; bead flow cytometry, FAM-aptamer displacement from GRK2; 330,000 compounds, 0.59% hits;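 active = inhibition of aptamer binding above 40%, roughly 3 SD of noise, on plates passing a quality check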;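 also: median bead fluorescence of bound FAM aptamer so fluorescent compounds give negative values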
# Target sequence (P25098 whole entry, looked up): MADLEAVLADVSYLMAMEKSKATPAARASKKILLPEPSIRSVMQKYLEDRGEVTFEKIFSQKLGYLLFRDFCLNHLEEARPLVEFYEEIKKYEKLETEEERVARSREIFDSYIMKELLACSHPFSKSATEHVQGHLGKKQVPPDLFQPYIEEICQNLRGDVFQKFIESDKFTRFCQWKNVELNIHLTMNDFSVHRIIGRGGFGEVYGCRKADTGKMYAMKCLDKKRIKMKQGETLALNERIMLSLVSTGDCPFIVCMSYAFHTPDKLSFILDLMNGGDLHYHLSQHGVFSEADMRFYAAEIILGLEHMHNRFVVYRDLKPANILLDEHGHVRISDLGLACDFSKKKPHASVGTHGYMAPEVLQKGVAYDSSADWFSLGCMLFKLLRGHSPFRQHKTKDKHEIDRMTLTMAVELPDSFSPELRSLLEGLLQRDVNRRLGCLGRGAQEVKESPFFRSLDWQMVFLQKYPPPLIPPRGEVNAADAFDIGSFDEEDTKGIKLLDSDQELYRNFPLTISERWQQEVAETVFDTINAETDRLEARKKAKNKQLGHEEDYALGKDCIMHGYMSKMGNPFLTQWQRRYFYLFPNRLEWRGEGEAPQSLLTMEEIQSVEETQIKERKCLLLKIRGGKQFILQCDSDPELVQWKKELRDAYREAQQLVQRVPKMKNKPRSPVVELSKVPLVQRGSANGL
# MEKK3 PB1 HTS: MEKK3-MEK5 PB1 interaction, increase or decrease. 290,000 compounds, 1.4% hits. binding response (% of control), % at 10 µM. bead-based flow cytometry, Alexa488-MEK5 binding to MEKK3; actives lie on both sides; 0 = blocked by unlabeled MEK5, 100 = vehicle. Q99759;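 active = binding response more than 3 SD above or below the average of its plate-row segment, actives on both sides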;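 also: Alexa488 bead fluorescence after subtracting the streptavidin-only scavenger bead signal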
# MEKK2mut PB1 HTS: signal of MEK5 binding to mutant human MEKK2 PB1 domain; bead flow cytometry, Alexa488-MEK5 binding to MEKK2 mutant; percent response, % at 10 µM; 290,000 compounds, 0.35% hits; AID 1530; in the data active = percent response above about 24%, passing the limit was not always enough
# MEKK2wt confirm: raises or lowers MEK5 binding to wildtype human MEKK2, retest. shares compounds with MEKK3 PB1 HTS. 5,900 compounds, 2.4% hits. binding response (% of control), % at 10 µM. bead flow cytometry, Alexa488-MEK5 binding to MEKK2 WT; actives lie on both sides; in the data active = binding response below about 16% or above about 210%; inactive = in between
# MEKK2mut confirm: signal of MEK5 binding to mutant human MEKK2, retest | shares compounds with MEKK3 PB1 HTS | bead flow cytometry, Alexa488-MEK5 binding to MEKK2 mutant | 5,900 compounds, 2% hits | percent response, % at 10 µM; in the data active = percent response mostly above about 71%, no sharp cut-off; inactive = mostly below about 38%;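 also: higher means compound restores mutant binding toward wildtype level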
# MEKK3-MEK5 inh: MEKK3-MEK5 PB1 inhibition, single concentration confirmation; shares compounds with MEKK3 PB1 HTS; bead flow cytometry, Alexa488-MEK5 binding to MEKK3; active compounds read low; binding response (% of control), % at 10 µM; 5,900 compounds, 1.8% hits;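 active = binding response below 72% of control, or above a set upper limit, though filed actives all read lower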;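 also: 100% = DMSO only wells and 0% = binding blocked by excess unlabeled MEK5; lower values mean stronger disruption of MEK5 binding to MEKK3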
# Starred values were filed as active, the others as inactive; . = no result shown; [ ] = another dose, or the depositor's remark.
SMILES,MEKK2 WT-MEK5,GRK2 inh,MEKK3 PB1 HTS,MEKK2mut PB1 HTS,MEKK2wt confirm,MEKK2mut confirm,MEKK3-MEK5 inh
CC(C)n1cnc2c(N(C)c3ccccc3)nc(N(CCN(C)C)Cc3ccccc3)nc21,175*,0,114,22,137,7,103
COc1ccc(N2CC(NC(=O)c3ccc4ccccc4c3)CC2=O)cc1OC (stereo not given),.,0,.,.,.,.,.
CCCCCN(C(=O)CCC(=O)OCc1cccc(F)c1)c1c(N)n(CCCC)c(=O)[nH]c1=O,.,1,.,.,.,.,.
COc1ccc(N2C(=O)CCC2(C#N)c2ccc(Br)cc2)cc1 (stereo not given),63,1,49*[inhibitor],-25,98,-5,102
Cc1nn2c(NCCCN(C)C)c3c(nc2c1-c1ccccc1)CCC3,173*,0,107,34*,157,42,106
C[C@@H]1CN([C@@H](C)CO)C(=O)c2cc(NS(=O)(=O)c3cccs3)ccc2O[C@H]1CN(C)Cc1ccc(C(F)(F)F)cc1,.,1,.,.,.,.,.
CS(=O)(=O)N(CC(=O)N1CCCC1)c1cccc(F)c1,81,0,85,-5,.,.,.
CNC(=O)c1c(O)c2cccc3c2n(c1=O)CC3,90,0,89,-10,.,.,.
O=C1CN(C(=O)COC(=O)[C@@H]2CCCN2S(=O)(=O)c2ccc(Cl)cc2)c2ccccc2N1,.,1,.,.,.,.,.
Clc1ccc(SCCn2ccnc2)cc1,84,.,70*[inhibitor],-12,96,4,98
C=CCC(C)(NCc1ccccc1)c1ccco1 (stereo not given),2.0*[inhibitor],0,2.0*[inhibitor],-16,106,1,97
CCOC(=O)Cc1csc(NC(=O)c2sc3nc4cc(C)ccc4cc3c2N)n1,93,0,144*,13,110,13,110
COC(=O)N/N=C/C1=CCC2CC1C2(C)C (stereo not given),101,0,101,1,.,.,.
COc1ccc(NC(=S)NCc2ccc3c(c2)cc(C)n3C)cc1,100,1,106,-3,.,.,.
COc1ccc2cc3cc(C(=O)Nc4ccccc4N4CCN(C)CC4)oc3nc2c1,173*,1,113,21,158,33,110
Brc1ccc(OCCOc2cccc3cccnc23)cc1,96,0,96,-1,.,.,.
Cc1nc2c(-c3ccccc3)c(C)nn2c(C)c1CCC(=O)NCc1ccco1,107,2,106,14,.,.,.
CC1=CC(C)(C)n2c(O)c(N=N)c3cc(C)cc1c32,105,3,141*,1,103,3,103
COc1ccc(/C=N/n2c(C)nc3c([nH]c4ccccc43)c2=O)cc1CN1CCCC(C)(C)C1,111,0,101,11,.,.,.
COc1ccc(C2c3ccc(O)cc3Oc3ncn(Cc4ccco4)c(=N)c32)cc1OC (stereo not given),108,0,99,3,.,.,.
CSc1ccc(-c2sc(Nc3cccc4ccccc34)n[n+]2-c2ccccc2)cc1,129,1,105,23,.,.,.
O=C(CN1CCOCC1)Nc1ccccc1Sc1ccc(Cl)cc1,103,0,129*,0,98,-7,100
Cc1ccccc1CCN(C(=O)Cn1nnc2ccccc21)C(C(=O)NC(C)(C)C)c1ccsc1 (stereo not given),81,0,76*[inhibitor],-14,100,2,99
CCCNCC1C(Oc2ccc(Cl)cc2Cl)C(=O)N1c1cccc(C)c1C (stereo not given),135,0,136*,4,128,12,98
CN(C)c1nc(NCc2ccccc2)nc(N/N=C/c2cccc(Br)c2)n1,139*,2,108,15,125,13,106
SMILES,MEKK2 WT-MEK5,GRK2 inh,MEKK3 PB1 HTS,MEKK2mut PB1 HTS,MEKK2wt confirm,MEKK2mut confirm,MEKK3-MEK5 inh
COc1ccc(C(CCNCc2ccc(F)cc2)c2ccc(F)cc2)cc1 (stereo not given),128,0,99,5,.,.,.
C[C@H](NC(=O)c1nc[nH]c1C(=O)NC1CCN(C(=O)OC(C)(C)C)CC1)C(=O)OC(C)(C)C,-5.0*[inhibitor],1,1.0*[inhibitor],-44,101,-2,99
CC1(C)CC(NC(=O)c2cccc(Cl)c2)CC(C)(C)N1,107,0,108,4,.,.,.
N#Cc1cccc(Oc2ccc(-c3cnc4ccccc4n3)cc2)c1C#N,100,4,130*,-1,98,-5,100
CCOCc1nnc(NC(C)=O)s1,105,1,101,5,.,.,.
CCN(CC)c1ccc(C(=O)NNC(=O)CN2C(=O)NC3(CCCCC3)C2=O)cc1,.,12,.,.,.,.,.
CNc1cc(CSC)nc(SCc2ccc(Cl)cc2Cl)n1,103,1,104,5,.,.,.
CCOC(=O)N1CCN(S(=O)(=O)c2ccc(C(=O)N(CCN(C)C)c3nc4ccc(CC)cc4s3)cc2)CC1,136*,2,106,16,138,15,102
Cc1ccccc1-c1nnc(SCC(=O)NC2CCS(=O)(=O)C2)n1C (stereo not given),.,1,.,.,.,.,.
CCC(=O)N1CCc2cc(Br)cc(S(=O)(=O)N3CCC(C(=O)NC(C)C)CC3)c21,102,5,99,1,.,.,.
CCN(CC)CCNC(=O)C(=O)NCC1OCCN1S(=O)(=O)c1ccc([N+](=O)[O-])cc1 (stereo not given),90,0,87,-3,.,.,.
Cc1ccc(C)c(N2CCN(c3cnn(-c4nc5ccccc5s4)c(=O)c3Cl)CC2)c1,107,0,143*,1,109,12,108
CC(=O)Nc1cccc(-n2nnc(SCC(=O)c3ccccc3)n2)c1,131,0,129*,27,107,-2,105
O=C(/C=C/c1ccccc1)N1CCN(C(=O)c2ccco2)CC1,119,4,69*[inhibitor],9,91,-7,87
CC(C)(C)Nc1nc(N)nc(Cl)n1,95,1,98,-5,.,.,.
O=C(NCCc1ccccc1)/C(=C\c1cccc([N+](=O)[O-])c1)NC(=O)c1ccco1,105,1,100,8,.,.,.
CCOC(=O)N/N=C(\C)c1ccc(C)c([N+](=O)[O-])c1,108,2,132*,1,97,-1,99
CCOC(=O)C(NCc1ccco1)(NC(=O)c1ccccc1)C(F)(F)F (stereo not given),130,0,133*,5,108,4,106
CCCc1ncc(CN2CCCC(C(=O)Nc3ccc(-c4cccc(OC)c4)cc3)C2)cn1 (stereo not given),101,0,96,2,.,.,.
Cc1nc(-c2nc(-c3c(C(=O)NN)noc3C)cs2)cs1,122,1,147*,6,109,9,106
CCN(C(=O)CSc1ncccc1C(=O)OC(C)C)c1cccc(C)c1,-3.0*[inhibitor],2,0.0*[inhibitor],-26,104,6,107
C=CCn1c(CCn2c3ccccc3c3ccccc32)n[nH]c1=S,100,1,102,-2,.,.,.

# Assay outcomes as filed in PubChem BioAssay.
